# Test results published in the supplement of paper PMC6555819.
# Experiments:
# Assay in all cases: PBM binding z-score (relative to random genomic background probes); higher = stronger binding; sequences stand for … in GC…GCGATTGACAGCGTAGAATGAAGG
# [1] = system: RARb homodimer (NR concentration 270 nM)
# In short: (§1)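 Random background probes are the reference for binding z-scores. These scores derive from regression-normalized fluorescence on custom Agilent 4×180K protein-binding microarrays incubated 1 h with ligand-free nuclear receptor dimers. Binding was detected with antibodies against each partner (one per run).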
# [2] = system: RARg:RXRa (NR concentration 270 nM, RXRa partner concentration 90 nM)
# In short: as §1
# [3] = system: RARg homodimer (NR concentration 270 nM)
# In short: as §1
# [4] = system: RXRa DBDmut IVT, anti-RXR (DBD mutation: RXRa K156A/R161A, NR concentration 90 nM)
# In short: as §1
# [5] = system: RXRa homodimer (NR concentration 180 nM)
# In short: as §1
# [6] = system: THRa:RXRa (NR concentration 90 nM, RXRa partner concentration 90 nM)
# In short: as §1
# [7] = system: THRa homodimer (NR concentration 90 nM)
# In short: as §1
# [8] = system: VDR:RXRa (NR concentration 270 nM, RXRa partner concentration 90 nM)
# In short: as §1
# [9] = system: VDR homodimer (NR concentration 270 nM)
# In short: as §1
Sequence,PBM binding z-score [1],PBM binding z-score [2],PBM binding z-score [3],PBM binding z-score [4],PBM binding z-score [5],PBM binding z-score [6],PBM binding z-score [7],PBM binding z-score [8],PBM binding z-score [9]
CGTCCAAGCTCAGCAGGTCAGTGAAAGCGACGTG,1.73,0.644,1.1,-0.071,0.158,0.642,-0.345,-0.352,-0.808
TTACCAAAGTGAAAGGTCGTTGATGCACGCCTTG,1.87,1.64,1.01,0.293,2.65,1.34,-0.34,1.86,1.41
TTACAAAGGTGAGCTGAGGTCGTTGATCCAACTC,2.56,2.97,2.69,0.365,2.51,4.84,1.73,5.58,2.57
GCTTACGGGTCAAAGGTTATAGTATGAATAGAAT,3.5,6.8,4.72,2.7,9.39,3.99,0.429,5.76,1.88
CCGAGTCGGTTACGAGGGGGCATTCAGTGCGAAT,1.4,1.66,1.41,0.587,0.76,2.35,0.015,,3.2
CGTCCAAGGTCAGAGAGGTCAGTGTATGCCGAGT,5.2,6.1,6.77,3.28,5.29,4.14,3,7.31,5.78
CCGAGTAGGTTTCGAGGGGGCATTCAGTGCGAAT,1.58,1.89,1.17,1.67,1.19,2.37,0.874,3.65,3.52
CCTACTGGGCCAAAAATGTCATTGATGCCGATAA,-0.0192,-0.247,0.087,-0.297,-0.234,-0.288,-0.816,,-0.383
TAGCCAAGGTCAGATCGGGCCAGTATACGCTATA,3.41,4.59,5.1,1.75,3.58,4.32,1.09,3.07,1.11
TCATATAGGTAATAAAGGTGAAAGTCGGCATCTA,1.76,1.51,0.992,1.83,2.06,1.59,0.669,1.42,0.491
ATGTGTAGGTTACATCCGGGTCATTCAGGCTATG,3.32,3.75,2.19,0.811,2.95,3.94,2.75,4.22,3.1
TCGAGTAGGTTACCGGGGCATTCAGGGATGAAGA,1.09,1.01,0.946,-0.0634,0.997,2.25,0.104,0.816,-0.232
CTATGTAGGTTAAGGGTGTCATTCAGTTTGAAAG,1.44,1.38,0.949,0.738,1.35,1.04,0.005,3.24,1.42
CAAACTAGGTCACGAAAGGTCAACGTCGAATGAC,6.16,8.06,8.96,2.47,8.35,5.36,2.98,6.9,3.47
TCATATAGGTTAAAGGTGAAAGTCGGTGTGGTAA,2.56,3.92,1.76,1.94,5.99,2.62,0.942,3.02,0.81
ATCGAAAGGTCGAAGGTGAGTACACCCACCCGAA,2.79,4.39,4.08,1.13,4.96,2.54,-0.0194,3.97,2.07
TCGAGTAGGTTACGGGGGCAGTCAGGGATGAAGA,2.06,2.82,2.3,1,2.21,2.81,1,2.8,1.25
CCTACTGGGCCAAAGGTCTTTGATTCCAATGCTC,0.557,0.154,0.0453,-0.198,0.321,0.0869,-0.594,-0.283,-0.573
TCGAGTAGGGTACGGGGGCATTCAGGGATGAAGA,1.81,2.33,1.97,2.6,1.67,4.02,1.48,3.64,3.8
CTATGTAGGTTAAGGGGGCCATTCAGTTTGAAAG,1.71,2.17,1.78,1.21,1.73,2.02,0.914,4.74,1.98
CGAACTAGGTCAAAGGACAGTGCAAGGCGACGTA,3.1,3.95,4.42,1.15,3.24,2.57,0.81,1.68,0.767
CCGAGTAGGTTACGAGGGGGCATTCGGTGCGAAT,2.06,3.04,2.32,0.865,2.22,3.76,0.298,5.48,3.61
CGAACTAGGGCACCAGGACAGTGAAGAGGTTGGA,0.758,0.748,1.34,0.0116,0.278,1.05,0.327,,-0.274
CGTCGAAGGTCAATGCTAGGTCAGTGAAAGCATT,5.11,7.62,6.84,2.5,5.4,4.28,1.03,,1.91
CCTACTGGGCCAAGGTCATAGATCAGTCAAAGCA,3.17,3.62,2.88,0.741,3.51,3.38,2.25,,1.92
CGAACTAGGCCAAAGGACAGTGAAAGGCGACGTA,0.837,0.441,1.2,-0.376,0.196,-0.277,-0.915,,-0.627
ATATGTAGGTAACATCCGGGTCATTCAGGCTATG,2.68,2.39,1.58,0.786,2.49,3.62,2.74,,2.52
CTTTGTAGGTTAAGGGGGTCATTCAGTTTGAAAG,3.99,5.28,4.16,2.79,6.08,3.97,2.08,,5.68

Sequence,PBM binding z-score [1],PBM binding z-score [2],PBM binding z-score [3],PBM binding z-score [4],PBM binding z-score [5],PBM binding z-score [6],PBM binding z-score [7],PBM binding z-score [8],PBM binding z-score [9]
ACTCGGAGGACAAAGGTAAGAGCTACGCCAGTGA,0.319,1.08,1.1,0.376,0.494,0.863,-0.169,,-0.2
CGAACTAGTTCACCAGGACAGTGAAGAGGTTGGA,1.09,1.14,1.44,2.02,0.753,1.69,0.658,,1.05
TCGAGTAGGTTATGGGGGCATTCAGGGATGAAGA,2.17,2.62,1.29,1.84,2.1,3.99,1.84,,2.57
CTCGAAAGGTCGTGCTTAGGTGAGTATACCAAAC,3.07,5.09,3.82,2.24,4.91,4.2,1.11,,1.05
CGTCAAAGTTCTAGGTAACGTAACAGAAAGCAGC,-0.287,0.0968,0.323,0.31,0.135,0.719,0.349,,-0.0157
TAGCCTAGGTCATGGGCCTGTATACCACGCGAAC,3.34,4.47,4.67,0.485,3.9,3.23,1.31,,0.584
ATATGTAGGTTAGGGTCCTTCAGAAAGTAGGGAA,0.958,0.561,0.821,0.642,0.851,1.21,0.898,,0.793
GCTGCTAGGTCAGGATGGTCAGCTAACGGGTACG,2.65,2.65,3.23,0.0831,1.18,1.7,0.189,,0.124
CTATGTAGGTTAAGGGGGTGATTCAGTTTGAAAG,1.97,2.23,1.77,1.42,2,2.21,1.73,,2.22
CCGAGTAGGTTACGAGGGGGCTTTCAGTGCGAAT,0.961,1.85,1.36,0.879,1.08,2.33,0.299,,0.538
CTATGTAGGTGAAGGGGGTCATTCAGTTTGAAAG,3.79,4.75,3.55,2.11,5.63,3.88,1.67,,5.55
CGCCCAAGGTCAGCAGGTCAGTGAAAGCGACGTG,4.99,6.47,6.63,2.48,5.3,3.63,2.02,,1.38
AGTCAAAGTTCATCTTGGTAACGTAAGATATGCT,4.03,5.43,5.84,4.52,4.52,2.03,-0.478,,4.88
GGTACGAGGGCAAAGTTGATAGCATCTGTCGACG,1.13,2.05,1.83,2.49,1.7,1.33,-0.0946,,1.48
ACTAGTTGCTCAGCTGAGGTCACACACAATTCGG,3.77,3.37,2.72,1.09,3.6,4.23,4.94,,3.14
CCGAGTAGGGTACGAGGGGGCATTCAGTGCGAAT,1.62,1.87,1.59,1.73,1.03,2.64,0.475,,4.03
CGGACTGGGGCAAAGGTTACCATACTCAGTACGA,2.31,3.75,1.9,0.0322,3.79,2.1,0.079,,0.18
TAGCCTAGGTCATGCGGGTCAGTATAGTGTCGGC,4.27,4.91,4.9,1.07,4.2,3.75,1.35,,2.26
ATCTCTAGGTAAAGGTCAGTGAAAGATCGATAGA,4.26,4.52,5.13,0.521,4.35,2.98,0.87,,1.17
GATAAAGGGTCAGCTAGAGGCCAGAGTATGGAAA,4.46,7.34,6.77,1.54,5.05,3.06,-0.108,,0.772
AGTCAAAGTTCAGGACGAGGTAAAGTAAAGCACG,3.05,4.76,4.51,3.04,3.22,3.78,1.51,,2.35
CTATGTAGGCTAAGGGGGTCATTCAGTTTGAAAG,3.39,4.23,2.53,1.96,4.7,3.45,1.51,,4.02
CGAACTAGGTCAAAGGACAGCGAAAGGCGACGTA,3.05,4.13,4.72,1.85,3.19,2.46,0.406,,0.311
CTAGGTAGGTTAAGGGGGTCATTCAGTTTGAAAG,3.87,4.95,3.79,1.97,5.77,3.78,2.19,,5.84
CTATGTAAGTTAAGGGGGTCATTCAGTTTGAAAG,3.7,4.43,3.19,3.07,5.16,3.78,2.28,,5.94
CCGAGTAGGTTACGAGGGGGCATTGAGTGCGAAT,1.96,3.29,2.3,1.46,2.21,3.98,0.378,,3.76
ATATGTAGGTAAGGGTCATTCAGAAAGTAGGGAA,3.55,4.21,3.2,2.15,4.88,3.01,1.15,,3.13
